# According to the supplement of paper PMC6555819:
# Test system: RARa homodimer (NR concentration 270 nM)
# Assay: PBM binding z-score (relative to random genomic background probes); higher = stronger binding; sequences stand for … in GC…GCGATTGACAGCGTAGAATGAAGG
# How it was run: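 Ligand-free nuclear receptor dimers were bound for 1 h to custom Agilent 4×180K protein-binding microarrays. Detection used antibodies against each partner (one per run). Binding z-scores rest on regression-normalized fluorescence, with random background probes as the reference.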
row,Sequence,PBM binding z-score
1,ATCGAAAGGTCGACGAGGTGAATATACACCGTTT,1.02
2,CGTCCTAGGTCAAGGTCAGTGAAAGAGACTCGAA,1.1
3,CTCGAAAGGTCGTGCTCAGGTGAGCATACCAAAC,-0.133
4,ATCGAAAGGTCGAAGGTGAGTATACCCACCCGAA,0.591
5,CCGGCTGGGGCAGAAAGGTTACCATACCATCCGG,-0.576
6,AGAATGAGGTTATTAAGACCAGGGAATTGCGGTC,-0.0801
7,ATCGAACGGTCGAAGGTGAGTATACCCACCCGAA,-0.549
8,CATACAGGGTCAGCTAGGCAAGAGTAGGGACGGC,0.47
9,AGAATGAGGTTAAGATCAGGGAAACAGAATACAT,0.481
10,ACAGACAGGTGAGGGAAGGTAACTCAGCTGGACG,-0.347
11,GCTAGTTGGTCAGTAGAAGGTCACACACCGGTCG,0.845
12,CCAGACAGGTGAGAAGGCAACTCAGCCTCGATTA,0.0696
13,ATCTCTAGGTAAAGTTCCGTGAAAGATCGATAGA,1.19
14,TCTAGTTGGTCACGGAGGTCACGCACGACGGGTA,1.73
15,TTACCATGGTGAAAGGTCGTTGATGCACGCCTTG,-0.159
16,CGAACTAGGTCATTGACAGGACATTGAATAGTAA,0.367
17,GGAACGAGGGCAAGTAGATAGCAGAGTTTGATGG,-0.258
18,AGAACGAGGGCACGCTGAGTTGATCGCAGAGTAG,-1.04
19,CATCCAGGGTCAGCTAGGCCAGAGTAGGGACGGC,0.407
20,CCGAGTAGGTTATGGGGAATTCAGGCAACGGTGA,0.587

row,Sequence,PBM binding z-score
1,ACTCGGAGGACAAAGGTCGGAGCTACGCCAGTGA,-0.447
2,GGAACGAGGGCAAAGTTGACAGCATCTGTCGACG,-0.5
3,TCTTGTTGATCAAGCAGGTTAAGAAAGCCTGAGT,-0.0111
4,CCGAGTAGGTTATGGGGCCTTCAGGCAACGGTGA,0.0148
5,TCTCGGAGGACGCGAAAGGTCAGAGCTCGACATC,0.692
6,TAGCCTAGGTCAGATTGGGCCAGTATACGCTATA,-0.737
7,GATATTAGTTGAAAGGGCAACCGAATGATTCTCG,2.21
8,GGAACGAGGGCAAGCTGATAGCAGAGTTTGATGG,-0.744
9,CCGACTGGGGCACGGTTACCATAACGCACAGCCA,-0.261
10,GCAGACAGGTGGAACGCAGGTAACTCAGGGTGGC,-1.35
11,AGAATGAGGCTATACGTAGATCAGGGAAGAAAGT,-0.0794
12,CCAGACAGGTGAGAAGGTACCTCAGCCTCGATTA,-0.214
13,GCTAGCAGGCCATTTGCGTCACTCAATGACGGGC,-1.25
14,ATCGAAAGTTCGACGAGGTGAGTATACACCGTTT,-0.0858
15,CCTCAGAGGACAACAGGAGGTCAGAGCTGCCAGA,0.569
16,CGTCAAAGTTCAACTAAGGTAACGTACAGCACGC,2.23
17,GAAACAGGGTCAAGGCCAGAGTACGCGTATTGAT,0.267
18,GCTTGTAGATCAAGGTTAAGAACGACTAAGCTAA,0.211
19,TCTTGTAGATCAAAGGTTAAGAATGCCGAAGCCT,0.414
20,GCTTGTAGTTCAAGGTTAAGAAAGACTAAGCTAA,0.195
